KDM5B inh: KDM5B demethylase inhibition; KDM5B demethylase, FDH-coupled NADH fluorescence (FDH is formaldehyde dehydrogenase); Potency, µM (top dose mostly 57.7 µM), usual class: inhibitors; actives 2.6% (n = 220,000); AID 1347165; active = well fitted inhibition curve with a large enough effect; also: 0% is about no effect; nearly all actives have a fitted effect of over 70% in size
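KDM5BΔAP (200 nM final) in 50 mM HEPES pH 7.5, 0.01% Tween-20 was preincubated 10 min at RT with compound over a concentration range. Substrate mix (H3K4me3 12.5 µM, α-KG 25 µM, Fe²⁺, ascorbate, NAD⁺, FDH) was added, and NADH fluorescence change over 30 min gave dose-response curves.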
* marks the source's active call; other numbers are inactive results; i = inactive. Only a selection was taken, and hits are over-represented in it overall. Potency is read from the fitted curve at half-maximal effect.

SMILES | KDM5B inh
COc1cc2c(cc1OCc1ccncc1)NC(=O)C21CCN(Cc2ccccc2)CC1 | i
CCCn1c(C)c(C(=O)OCc2ccccc2)c2cc(O)ccc21 | i
CN1C(=O)[C@H]2CN(Cc3cccnc3)C[C@H]2C1=O | i
COc1cc2c(cc1Oc1ccccc1)NC(=O)C21CCN(Cc2ccccn2)CC1 | i
COc1cc2c(cc1OC1CCCC1)NC(=O)C21CCN(C(=O)c2ccccc2)CC1 | i
Cc1ccccc1-c1ccc2n(c1=O)C[C@H]1C[C@@H]2CN(C(=O)Nc2ccc(Cl)cc2)C1 | 32µM*
COc1cc2c(cc1Oc1ccccc1)NC(=O)C21CCN(c2ncc(F)cn2)CC1 | 32µM*
O[C@H]1[C@H](NCC2CCCC2)[C@@H](c2ccccc2)C[C@H]1O | i
COc1ccc(CCNCc2ccccc2C)cc1 | i
C#C[C@H]1CN2CC[C@H]1C[C@@H]2CNS(=O)(=O)c1ccc(Cl)cc1 | i
CC(C)NC(=O)N1CC[C@@H](CC(=O)O)[C@@H](CCN2C[C@@H]3C[C@H](C2)c2cccc(=O)n2C3)C1 | i
C#C[C@@H]1CC2C3CCC4=CC(=O)CCC4C3CCC2(CC)C1O (stereo not given in full) | i
CN1C(=O)CO[C@H]2CN(Cc3ncc[nH]3)C[C@H]21 | 35µM*
Cc1nc(-c2cccs2)cc([C@H]2CN3CC[C@H]2C[C@@H]3CO)n1 | 35µM*
O=C(Nc1ccc(=O)n2c1[C@@H]1C[C@@H](CN(C(=O)NC3CCCCC3)C1)C2)c1ccco1 | i
FC(F)(F)CN1C2CCC1CN(c1nnc(Cl)c3ccccc13)C2 | i
CC12CN3CC(C)(C[N+](C)(C3)C1)C2=O | i
COc1ccc2c(c1)c(C(=O)OC(C)C(=O)NC(C)(C)C)c(C)n2C1CC1 (stereo not given) | i
COc1ccccc1CC(=O)N1CC2(CCN(C)CC2)c2cc(OC)c(OCc3ccccc3)cc21 | i
COc1ccc(-c2cc([C@H]3CN4CC[C@H]3C[C@@H]4CNC(=O)NC3CCCCC3)n(C)n2)cc1 | i
Cc1nc(-c2ccccc2Br)cc([C@H]2CN3CC[C@H]2C[C@@H]3CNC(=O)c2ccc(C(C)(C)C)cc2)n1 | i
O=[N+]([O-])c1ccc(N2CCC(O)CC2)c2ccncc12 | i
COc1cc2c(cc1Oc1ccccc1)NC(=O)C21CCN(C(=O)c2cnccn2)CC1 | i
O=C1/C(=C\c2ccccc2F)N2CCC1CC2 | i
COCC1CN(C(=O)N(C)C)CC12CCNCC2 (stereo not given) | i
SMILES | KDM5B inh
Cc1nc(-c2ccco2)cc([C@H]2CN3CC[C@H]2C[C@@H]3CNCc2ccccc2)n1 | i
CCCC(=O)c1cn(Cc2ccc(C#N)cc2)c2ccccc12 | i
C1NC2CC3CC1CC(C3)C2 | i
Cc1cccc(-n2nnnc2C2(NC(C)C)CCCCC2)c1 | i
c1cc2nc(C3CCCNC3)[nH]c2cn1 (stereo not given) | i
CC(C)NC(=O)N1C[C@@H]2C[C@H](C1)c1c(-c3ccccc3F)ccc(=O)n1C2 | i
O=C(CN1CCN(Cc2ccccc2)CC1)Nc1ccc(Cl)cc1C(=O)c1ccccc1 | i
CC(=O)Nc1ccc(S(=O)(=O)NC[C@H]2C[C@@H]3CCN2C[C@@H]3c2cc(-c3ccc(F)cc3)nn2C)cc1 | i
O=c1ccc(-c2cccs2)c2n1C[C@H]1C[C@@H]2CN(S(=O)(=O)c2cccs2)C1 | 32µM*
C#CCOc1ccc(CCN)cc1 | i
Cc1[nH]nc2c1C(c1ccc3c(c1)OCCO3)SCC(=O)N2 (stereo not given) | i
COc1ccc(C(=O)N2[C@H]3CC[C@@H]2c2cnc(C)nc2C3)cc1OC | i
COc1ccccc1-c1cc([C@H]2CN3CC[C@H]2C[C@@H]3COC(=O)Nc2ccc(C(C)C)cc2)nc(C)n1 | i
CCCS(=O)(=O)NC[C@H]1C[C@@H]2CCN1C[C@@H]2c1cc(-c2ccc(OC)c(OC)c2)nc(C)n1 | 25µM*
COc1cc2c(cc1OCc1ccncc1)NC(=O)C21CCN(c2ccccn2)CC1 | 28µM*
O=C(COC(=O)C(O)(c1ccccc1)c1ccccc1)c1c[nH]c2ccccc12 | i
O=C(O)CCCC(=O)N1C[C@@H]2C[C@H](C1)c1ccc(-c3ccc(Cl)cc3)c(=O)n1C2 | 40µM*
N#Cc1cccc(NC(=O)N2C[C@@H]3C[C@H](C2)c2c(-c4ccccc4)ccc(=O)n2C3)c1 | i
O=C1Nc2ccccc2CNC12CCN(Cc1ccncc1)CC2 | i
Cc1nn(-c2cccc(Cl)c2)c2c1C(c1ccsc1)SCC(=O)N2 (stereo not given) | i
COc1cc(CNC2CN3CCC2CC3)ccc1OCc1c(F)cccc1Cl (stereo not given) | i
Cc1ccccc1-c1ccc2n(c1=O)C[C@H]1C[C@@H]2CN(C(=O)c2cnccn2)C1 | i
CCN(CC)C(=O)c1ccc(NC(=O)CSc2ccc3ccccc3n2)cc1 | i
O=C(Cc1c[nH]c2ccccc12)N1CCN(CC(=O)N2CCCCCC2)CC1 | i
COc1cccc(C2SCC(=O)Nc3c2c(C)nn3C)c1OC (stereo not given) | i
SMILES | KDM5B inh
O=C(COc1ccc(F)cc1)N1CCN(CCc2ccncc2)CC1 | i
Cc1nc(-c2ccc(N(C)C)cc2)cc([C@H]2CN3CC[C@H]2C[C@@H]3COC(=O)Nc2ccc(C(C)C)cc2)n1 | i
CC(C)(C)CC(C)(C)NCCc1ccccc1 | i
CN1c2ncccc2CN(Cc2ccccn2)CC[C@H]1CO | 32µM*
CN1C(=O)CO[C@H]2CN(C3CCOCC3)C[C@H]21 | i
COc1ccc(C2=NCC(=O)N(CC(=O)Nc3ccc(F)cc3F)c3sc4c(c32)CCC4)cc1 | i
Cc1oc2cc(OC(=O)N(C)C)ccc2c(=O)c1-c1ccccc1 | i
N#C/C(=C\c1ccccc1)C(=O)Nc1ccc(Br)cc1C(=O)c1ccccc1 | i
CC(C)(C)c1cn(C[C@H]2CC3CCN2C[C@@H]3C(=O)Nc2nccs2)nn1 (stereo not given in full) | i
CSc1ccc(-c2ccc(=O)n3c2[C@@H]2C[C@@H](CN(S(C)(=O)=O)C2)C3)cc1 | 35µM*
CCC(CC)c1cc([C@H]2CN3CC[C@H]2C[C@@H]3COC(=O)Nc2ccccc2)nc(-c2ccncc2)n1 | i
CN(C)CC(=O)Nc1ccc2n(c1=O)C[C@H]1C[C@@H]2CN(C(=O)c2ccc(F)cc2)C1 | i
CCC(CC)c1cc([C@H]2CN3CC[C@H]2C[C@@H]3CNC(=O)COc2ccccc2)nc(-c2ccncc2)n1 | 25µM*
O=C(c1ccc(F)cc1)N1C[C@@H]2C[C@H](C1)c1c(C3CCCCC3)ccc(=O)n1C2 | i
COc1cc2c(cc1OCC1CC1)NC(=O)C21CCN(c2nccc(C(F)(F)F)n2)CC1 | 22µM*
O=C(c1ccccc1)N1C[C@@H]2C[C@H](C1)c1ccc(-c3cncnc3)c(=O)n1C2 | 40µM*
O=C(c1cnccn1)N1C[C@@H]2C[C@H](C1)c1c(-c3ccccc3)ccc(=O)n1C2 | i
